Results filed as inconclusive are left out. Active and inactive are the calls of the source.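 The calls were made as follows, unless noted: active = inhibition above the screen-wide mean plus 3 SD, about 51%; inactive = the rest.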
Key:
[1] = rapamycin-like changes in RPL19A-GFP expression – cell-based, S. cerevisiae, multiplex flow cytometry, primary screen (AID 1862; in the data active = percent of DMSO control GFP below about 86%;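 also: lower values mimic rapamycin by blocking the RPL19A rise seen in DMSO cells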); details: S. cerevisiae RPL19A-GFP strain, flow cytometry fluorescence, 3 h; at 10 µM; stronger effect = lower value
[2] = TOR pathway GLN3 branch reporter MEP2-GFP changes – S. cerevisiae, multiplex flow cytometry, primary screen (AID 1867;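 active = GFP response, as percent of the DMSO control, above the screen-wide mean plus 3 SD, about 139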;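 also: median GFP channel fluorescence of barcode-gated MEP2-GFP cells measured by flow cytometry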); details: S. cerevisiae MEP2-GFP strain, 3 h, at 10 µM, stronger effect = higher value, 100% means same as DMSO wells
[3] = TOR pathway RTG branch CIT2 reporter changes – S. cerevisiae, GFP fusion, multiplex flow cytometry, primary screen (AID 1870;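 active = percent response above a set limit, the screen-wide mean plus 3 SD, cut at about 130% in these data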;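 also: barcoded CIT2-GFP strain pooled with four other GFP strains with rapamycin as positive control; median GFP fluorescence per well over plate mean of DMSO wells so 100% = DMSO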); details: S. cerevisiae CIT2-GFP expression, 3 h, at 10 µM, stronger effect = higher value
[4] = TOR pathway LAP4-GFP level changes – S. cerevisiae, multiplex flow cytometry, primary screen (AID 1873;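 active = GFP signal, as percent of the solvent control, above the screen mean plus 3 SD, about 149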); details: S. cerevisiae LAP4-GFP expression, 3 h, at 10 µM, stronger effect = higher value
[5] = yeast AGP1-GFP level changes, GLN3 branch – cell-based, multiplex flow cytometry, S. cerevisiae, primary screen (AID 1887;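 active = GFP signal above the screen-wide mean plus 3 SD, that is over about 124.5% of the solvent control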;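 also: AGP1-GFP fusion strain of S. cerevisiae within a five-strain barcoded multiplex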); details: 3 h, at 10 µM, stronger effect = higher value
[6] = reduced mouse 2C T cell binding to pMHC/ICAM-1 vesicles – MLPCN validation set, flow cytometry, LFA-1/ICAM-1 modulator project, pilot screen (AID 2523;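 active = response below a set limit, under 55% cells CD8-positive and vesicle-bound, and CD8 cells' 90th-percentile brightness under 279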;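 as to vesicle binding response: mean PE anti-B7-1 fluorescence of CD8+ cells relative to row control; 100% = QL9-loaded vesicles with DMSO vehicle in the same plate row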); details: 2C mouse CD8+ T cells, at 7 µM, stronger effect = lower value; double positive events: measured here: CD8+/vesicle+ event percentage
[7] = biological target: Integrin beta-1 (Homo sapiens) + Integrin alpha-4 (Homo sapiens) (UniProt P13612+P05556); assay: alpha4beta1 integrin LIBS antibody binding reduction – U937 cells, HUTS-21 mAb, flow cytometry, validation set, VLA-4 allosteric modulator project, pilot screen (AID 2674;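 active = inhibition above 50%, about 3 SD of the validation set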;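 also: antibody binding induced by the VLA-4 ligand LDV present at three times its Kd; 0% = LDV ligand with antibody and no compound and 100% = antibody without LDV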); details: HUTS-21 LIBS mAb binding, at 6.7 µM, stronger effect = higher value, binding induced by LDV ligand
Integrin beta-1 (Homo sapiens) + Integrin alpha-4 (Homo sapiens), sequence (P05556 whole entry, looked up): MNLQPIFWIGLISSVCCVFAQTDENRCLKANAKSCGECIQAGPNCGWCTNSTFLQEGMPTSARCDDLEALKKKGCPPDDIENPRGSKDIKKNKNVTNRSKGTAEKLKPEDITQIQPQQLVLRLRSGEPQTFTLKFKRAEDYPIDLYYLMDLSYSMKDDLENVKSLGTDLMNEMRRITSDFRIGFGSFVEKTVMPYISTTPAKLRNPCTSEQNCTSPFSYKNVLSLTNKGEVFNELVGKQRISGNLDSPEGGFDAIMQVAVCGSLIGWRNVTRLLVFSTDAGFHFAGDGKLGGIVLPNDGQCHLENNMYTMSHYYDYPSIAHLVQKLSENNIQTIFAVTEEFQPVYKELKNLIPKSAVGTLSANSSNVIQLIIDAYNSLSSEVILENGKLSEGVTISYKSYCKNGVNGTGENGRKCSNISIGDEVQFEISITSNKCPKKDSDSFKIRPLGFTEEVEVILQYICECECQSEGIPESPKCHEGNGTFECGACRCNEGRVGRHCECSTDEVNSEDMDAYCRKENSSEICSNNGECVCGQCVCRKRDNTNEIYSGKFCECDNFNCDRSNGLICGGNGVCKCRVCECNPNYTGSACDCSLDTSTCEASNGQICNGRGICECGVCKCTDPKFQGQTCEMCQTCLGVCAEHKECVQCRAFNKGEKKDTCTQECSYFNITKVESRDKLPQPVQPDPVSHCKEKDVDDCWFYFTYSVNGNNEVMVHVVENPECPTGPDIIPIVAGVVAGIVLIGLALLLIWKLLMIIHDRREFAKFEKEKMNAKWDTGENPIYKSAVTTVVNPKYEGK
Integrin beta-1 (Homo sapiens) + Integrin alpha-4 (Homo sapiens), sequence (P13612 whole entry, looked up): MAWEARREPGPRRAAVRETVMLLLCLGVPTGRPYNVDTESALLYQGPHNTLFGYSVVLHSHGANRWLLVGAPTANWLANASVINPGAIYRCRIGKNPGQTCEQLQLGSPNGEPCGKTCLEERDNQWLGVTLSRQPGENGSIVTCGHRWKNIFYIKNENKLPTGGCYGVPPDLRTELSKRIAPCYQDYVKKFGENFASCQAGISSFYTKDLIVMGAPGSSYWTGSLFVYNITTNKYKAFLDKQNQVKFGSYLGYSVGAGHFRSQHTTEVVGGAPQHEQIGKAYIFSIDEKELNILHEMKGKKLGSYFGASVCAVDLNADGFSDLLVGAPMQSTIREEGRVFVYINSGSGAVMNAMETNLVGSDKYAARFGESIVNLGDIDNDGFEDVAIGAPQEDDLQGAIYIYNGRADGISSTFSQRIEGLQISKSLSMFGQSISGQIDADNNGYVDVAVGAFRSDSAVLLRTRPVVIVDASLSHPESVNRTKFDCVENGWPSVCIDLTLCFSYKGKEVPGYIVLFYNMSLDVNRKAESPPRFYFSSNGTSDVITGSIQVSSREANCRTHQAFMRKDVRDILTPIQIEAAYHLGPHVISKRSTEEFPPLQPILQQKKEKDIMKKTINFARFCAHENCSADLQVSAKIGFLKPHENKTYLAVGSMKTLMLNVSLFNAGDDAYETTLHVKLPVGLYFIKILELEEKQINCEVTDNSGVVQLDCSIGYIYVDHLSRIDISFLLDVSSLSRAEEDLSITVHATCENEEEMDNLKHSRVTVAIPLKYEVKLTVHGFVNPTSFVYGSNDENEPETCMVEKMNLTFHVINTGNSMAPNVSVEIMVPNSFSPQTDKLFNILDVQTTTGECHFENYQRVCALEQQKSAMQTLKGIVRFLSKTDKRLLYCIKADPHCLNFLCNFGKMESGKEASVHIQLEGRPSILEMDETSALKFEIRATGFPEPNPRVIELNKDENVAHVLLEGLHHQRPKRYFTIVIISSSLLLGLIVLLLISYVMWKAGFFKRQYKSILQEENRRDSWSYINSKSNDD

[8] = calorie-restriction mimetic ROS inhibitors, yeast – validation compound set, pilot screen (AID 2706;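 active = superoxide response below 65% of plate, a cut near 3 SD across the whole screen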;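 also: yeast exposed to compound for one week at 30 degrees C before staining; 100% = mean of all compound wells on the same plate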); details: S. cerevisiae aging, superoxide DHE fluorescence; at 10 µM, stronger effect = lower value
[9] = biological target: Beta-adrenergic receptor kinase 1 (Homo sapiens) (UniProt P25098); assay: GRK2 binders displacing RNA aptamer, biochemical, validation, human GRK2, bead flow cytometry (AID 488806;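 active = aptamer binding inhibition above 30%, about 3 SD of noise from non-fluorescent compounds; inactive = inhibition at or below 30%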); details: bead-bound GRK2, FAM-aptamer displacement, at 10 µM, stronger effect = higher value
Beta-adrenergic receptor kinase 1 (Homo sapiens), sequence (P25098 whole entry, looked up): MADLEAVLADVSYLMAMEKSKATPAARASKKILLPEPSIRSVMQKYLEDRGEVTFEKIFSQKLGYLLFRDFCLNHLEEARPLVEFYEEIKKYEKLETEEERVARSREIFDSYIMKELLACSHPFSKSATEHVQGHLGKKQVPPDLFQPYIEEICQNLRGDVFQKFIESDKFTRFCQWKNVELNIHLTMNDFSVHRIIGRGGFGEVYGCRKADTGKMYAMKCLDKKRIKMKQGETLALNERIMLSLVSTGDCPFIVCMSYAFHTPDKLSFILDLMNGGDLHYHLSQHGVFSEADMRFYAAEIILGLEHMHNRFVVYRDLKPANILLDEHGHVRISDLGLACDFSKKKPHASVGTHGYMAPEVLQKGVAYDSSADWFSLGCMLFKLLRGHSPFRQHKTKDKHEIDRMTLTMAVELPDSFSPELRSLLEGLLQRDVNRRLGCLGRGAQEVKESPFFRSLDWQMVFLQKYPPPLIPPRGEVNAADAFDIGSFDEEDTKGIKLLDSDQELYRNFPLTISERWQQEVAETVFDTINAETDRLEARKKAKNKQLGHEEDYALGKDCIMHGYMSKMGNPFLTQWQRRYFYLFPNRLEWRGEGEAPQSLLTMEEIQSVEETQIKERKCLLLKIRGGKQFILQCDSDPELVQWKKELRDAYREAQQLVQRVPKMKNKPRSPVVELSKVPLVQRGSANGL

[10] = biological target: Beta-2 adrenergic receptor (Homo sapiens) (UniProt P07550); assay: agonist-induced loss of surface beta2AR – cell-based, FAP fluorogen, flow cytometry, validation set, pilot screen (AID 504459;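 active = percent response above 42, roughly 3 SD of non-fluorescent test compounds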;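 also: agonist-driven loss of surface beta2AR via internalization measured by FAP dye flow cytometry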); details: Am2.2-beta2AR cells, at 10 µM, stronger effect = higher value
Beta-2 adrenergic receptor (Homo sapiens), sequence (P07550 whole entry, looked up): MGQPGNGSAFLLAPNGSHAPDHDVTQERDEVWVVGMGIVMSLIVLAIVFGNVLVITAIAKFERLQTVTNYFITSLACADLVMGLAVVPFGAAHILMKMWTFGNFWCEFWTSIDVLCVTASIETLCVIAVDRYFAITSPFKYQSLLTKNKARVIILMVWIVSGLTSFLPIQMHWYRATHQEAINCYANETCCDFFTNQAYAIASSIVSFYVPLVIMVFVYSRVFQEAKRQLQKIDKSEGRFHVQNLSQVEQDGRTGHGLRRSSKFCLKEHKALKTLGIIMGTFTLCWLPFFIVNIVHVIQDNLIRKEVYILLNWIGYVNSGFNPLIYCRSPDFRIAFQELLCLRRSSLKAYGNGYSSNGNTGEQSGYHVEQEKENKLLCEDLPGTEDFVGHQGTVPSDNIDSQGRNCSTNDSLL

[11] = biological target: AP-2 complex subunit beta (Homo sapiens) (UniProt P63010); assay: beta-arrestin/AP2 interaction blockers – biochemical, validation set, GST-AP2 beads, flow cytometry, pilot screen (AID 504541;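 active = inhibition above 54%, about 3 SD of non-fluorescent compounds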;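 also: AP2 carries R879A mutation and is captured from E. coli lysate; bead-bound FITC arrestin peptide fluorescence measuring arrestin peptide binding to AP2; 0% = DMSO wells and 100% = excess unlabeled arrestin peptide control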); details: FITC arrestin peptide, at 10 µM, stronger effect = higher value, AP2 beta2 appendage fragment, R879A mutant
AP-2 complex subunit beta (Homo sapiens), sequence (P63010 whole entry, looked up, the tested form may be a part, one chain of several): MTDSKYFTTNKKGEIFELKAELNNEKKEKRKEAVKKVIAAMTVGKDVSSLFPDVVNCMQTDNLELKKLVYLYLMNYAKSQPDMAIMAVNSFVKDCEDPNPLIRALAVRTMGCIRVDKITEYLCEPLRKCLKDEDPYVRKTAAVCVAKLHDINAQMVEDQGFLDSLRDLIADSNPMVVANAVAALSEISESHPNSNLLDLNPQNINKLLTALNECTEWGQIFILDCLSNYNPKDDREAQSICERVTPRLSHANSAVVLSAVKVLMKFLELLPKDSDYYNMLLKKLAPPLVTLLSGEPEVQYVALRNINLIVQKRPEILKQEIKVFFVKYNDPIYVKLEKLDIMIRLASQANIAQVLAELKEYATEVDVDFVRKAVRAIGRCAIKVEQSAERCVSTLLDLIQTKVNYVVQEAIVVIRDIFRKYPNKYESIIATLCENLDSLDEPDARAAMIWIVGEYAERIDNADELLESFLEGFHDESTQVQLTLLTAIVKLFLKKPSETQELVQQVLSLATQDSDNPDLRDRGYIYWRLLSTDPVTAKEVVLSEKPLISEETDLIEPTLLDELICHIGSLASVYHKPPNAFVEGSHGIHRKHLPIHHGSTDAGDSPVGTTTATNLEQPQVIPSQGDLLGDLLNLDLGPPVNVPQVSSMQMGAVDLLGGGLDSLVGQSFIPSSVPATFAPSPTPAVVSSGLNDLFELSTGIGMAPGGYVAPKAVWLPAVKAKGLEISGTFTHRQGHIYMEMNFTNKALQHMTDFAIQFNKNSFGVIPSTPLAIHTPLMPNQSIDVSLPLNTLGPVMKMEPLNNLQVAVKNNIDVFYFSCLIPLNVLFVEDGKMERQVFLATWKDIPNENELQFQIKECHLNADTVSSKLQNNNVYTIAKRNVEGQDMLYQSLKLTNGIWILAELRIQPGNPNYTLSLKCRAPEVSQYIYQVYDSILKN

[12] = cytosolic pH regulators acting via V-ATPase – S. cerevisiae, pHLuorin, HTS validation (AID 504600; in the data active = response above about 15%;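 also: plate controls were DMSO for no effect and reference compound for full effect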); details: V-ATPase proton transport, at 10 µM, stronger effect = higher value
[13] = system: anti-desmoglein-3 scFv antibody binding to human DSG3; assay: blockers of pathogenic pemphigus antibody–desmoglein-3 binding – biochemical, validation compound set, bead-based, flow cytometry, pilot screen (AID 588368;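 active = binding below the plate cutoff, the plate median minus 3 SD, with a reading above zero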;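 also: signal is the median channel fluorescence of bead-bound GFP antibody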); details: Protein G beads, DSG3-Fc, scFv-GFP binding, at 10 µM, stronger effect = lower value
[14] = Nile Red efflux blockade in pump-expressing yeast – validation compound set, multiplex, phenotypic, pilot screen (AID 588506;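 active = efflux inhibition above 0.42, the validation set average plus 4 SD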;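 also: Nile Red retained in cells so higher fluorescence means more efflux inhibition; 0 = negative control wells and 1 = enniatin B 25 µM full block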); details: S. cerevisiae pump-expressing triplex, Nile Red efflux flow cytometry; at 10 µM; stronger effect = higher value; the pumps come from Candida albicans
[15] = biological target: ATP-binding cassette sub-family B member 6 (Homo sapiens) (UniProt Q9NP58); assay: blockers of ABCB6-driven porphyrin uptake – K562-ABCB6 cells, flow cytometry, validation set, pilot screen (AID 588550); details: K562-ABCB6 porphyrin accumulation, 1 h, at 10 µM, stronger effect = higher value;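 also: 0% = DMSO wells and 100% = benzethonium chloride 70 µM positive control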
ATP-binding cassette sub-family B member 6 (Homo sapiens), sequence (Q9NP58 whole entry, looked up): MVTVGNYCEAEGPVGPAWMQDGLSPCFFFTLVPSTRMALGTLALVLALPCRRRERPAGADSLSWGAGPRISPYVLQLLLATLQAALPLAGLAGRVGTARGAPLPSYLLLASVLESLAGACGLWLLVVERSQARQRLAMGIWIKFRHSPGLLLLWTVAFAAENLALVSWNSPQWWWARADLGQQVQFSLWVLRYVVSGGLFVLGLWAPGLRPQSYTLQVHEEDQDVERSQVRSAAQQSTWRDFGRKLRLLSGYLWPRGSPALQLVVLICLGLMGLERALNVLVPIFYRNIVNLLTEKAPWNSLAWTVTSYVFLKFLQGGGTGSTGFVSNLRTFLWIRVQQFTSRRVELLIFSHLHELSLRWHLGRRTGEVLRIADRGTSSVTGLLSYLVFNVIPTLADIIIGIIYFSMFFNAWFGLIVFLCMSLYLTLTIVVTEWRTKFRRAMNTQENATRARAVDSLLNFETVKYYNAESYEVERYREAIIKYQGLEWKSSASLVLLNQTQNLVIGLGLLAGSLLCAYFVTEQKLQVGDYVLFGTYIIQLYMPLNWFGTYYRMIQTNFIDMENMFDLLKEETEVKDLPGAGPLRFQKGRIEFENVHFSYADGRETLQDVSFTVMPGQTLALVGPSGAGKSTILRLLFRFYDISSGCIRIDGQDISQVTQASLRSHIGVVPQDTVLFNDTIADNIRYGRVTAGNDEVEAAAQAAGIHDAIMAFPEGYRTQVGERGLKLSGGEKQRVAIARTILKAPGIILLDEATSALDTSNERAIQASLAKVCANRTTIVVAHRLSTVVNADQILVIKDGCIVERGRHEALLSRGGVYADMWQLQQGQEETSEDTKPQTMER

[16] = AML differentiation inducers, ER-HoxA9 marrow cells – cell-based, GFP/MAC1 double positive, flow cytometry, validation set, primary screen (AID 588685;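 active = differentiation response of at least 50%, scaled between solvent and reference control, from cells with both markers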;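 also: compound exposure lasts four days before antibody staining and flow analysis; 0% = DMSO wells and 100% = 5 µM fulvestrant positive control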); details: stronger effect = higher value, normalized: vehicle 0, fulvestrant 100
[17] = hit retest on RPL19A-GFP reporter strain – cell-based, S. cerevisiae, flow cytometry, cherry picks, mother/daughter gates, confirmation (AID 2270;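 active = GFP response below 50% of the DMSO control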); details: 3 h, at 10 µM, stronger effect = lower value, 100 = same GFP as DMSO wells
[18] = yeast TOR pathway reporter LAP4-GFP change – cell-based, cherry picks, flow cytometry, mother/daughter gates, confirmation (AID 2271;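 active = GFP response above 150% of the DMSO control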;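 also: ratio of sample to DMSO plate mean so 100% equals DMSO level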); details: S. cerevisiae LAP4-GFP strain, 3 h, at 10 µM, stronger effect = higher value, 100 means same as DMSO control
[19] = TOR pathway reporter MEP2-GFP, retest of hits – S. cerevisiae, flow cytometry GFP, cherry picks, confirmation (AID 2272;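 active = GFP response above 150% of the DMSO control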;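 also: ratio of well signal to plate DMSO mean so 100% equals DMSO level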); details: S. cerevisiae MEP2-GFP strain, 3 h, at 10 µM, stronger effect = higher value
[20] = TOR pathway CIT2 reporter hit retest – S. cerevisiae, GFP fusion, cherry picks, mother/daughter gates, confirmation (AID 2274;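 active = GFP response above 150% of the DMSO level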); details: S. cerevisiae CIT2-GFP strain, flow cytometry, 3 h, at 10 µM, stronger effect = higher value
[21] = measured here: daughter cell gate
[22] = measured here: mother cell gate

CN(C)CCOc1ccc(Cl)cc1C(C)(C)C
40.5%: double positive events [6]
inactive: percent of DMSO control GFP [1] 103% | GFP response vs DMSO [2] 98.5% | percent response of DMSO control [3] 105% | GFP response vs DMSO [4] 122% | GFP response, % of DMSO [5] 109% | inhibition [7] 7.76% | superoxide response (% of plate) [8] 105% | aptamer binding inhibition [9] -1% | response [10] -20.4% | inhibition [11] -1.49% | response [12] -1.18% | binding (% of control) [13] 99.5% | efflux inhibition (fraction of control) [14] 0.05 | inhibition [15] 5% | differentiation response [16] -16.8%

CC(=O)OC[C@H]1O[C@@H](n2ncc(=O)[nH]c2=O)[C@H](OC(C)=O)[C@@H]1OC(C)=O
inactive: percent of DMSO control GFP [1] 94.8% | GFP response vs DMSO [2] 114% | percent response of DMSO control [3] 119% | GFP response vs DMSO [4] 78.1% | inhibition [7] 5.49% | superoxide response (% of plate) [8] 105% | aptamer binding inhibition [9] 6% | response [10] -6.75% | inhibition [11] -6.69% | response [12] -0.17% | binding (% of control) [13] 109% | efflux inhibition (fraction of control) [14] -0.13 | inhibition [15] -40% | differentiation response [16] 20.5%
53.4%: double positive events [6]
active: vesicle binding response [6] 78.5%

COc1ccc(-c2onc(C)c2-c2ccc(C(=O)OC(C)C)o2)c(O)c1
active: response [10] 58.6%
inactive: percent of DMSO control GFP [1] 102% | GFP response vs DMSO [2] 109% | percent response of DMSO control [3] 93.4% | GFP response vs DMSO [4] 102% | GFP response, % of DMSO [5] 90.1% | inhibition [7] 2.93% | superoxide response (% of plate) [8] 95.6% | aptamer binding inhibition [9] -3% | inhibition [11] -6.7% | response [12] -0.7% | binding (% of control) [13] 105% | efflux inhibition (fraction of control) [14] -0.02 | inhibition [15] 5% | differentiation response [16] 13%
71.4%: double positive events [6]

CCOC(=O)c1cccc(C(=O)OCC)n1
inactive: percent of DMSO control GFP [1] 102% | GFP response vs DMSO [2] 98.3% | percent response of DMSO control [3] 100% | GFP response vs DMSO [4] 84.1% | GFP response, % of DMSO [5] 95.7% | vesicle binding response [6] 28.3% | inhibition [7] -2.53% | aptamer binding inhibition [9] 0% | response [10] -0.16% | inhibition [11] 5.21% | response [12] -1.45% | binding (% of control) [13] 103% | inhibition [15] 5% | differentiation response [16] 29.6%
active: efflux inhibition (fraction of control) [14] 0.68
62.1%: double positive events [6]

CC(=O)[C@@]1(O)CC[C@H]2[C@@H]3CCC4=CC(=O)CC[C@]4(C)[C@H]3CC[C@@]21C
105%: GFP response vs DMSO [17, 22]
53.6%: double positive events [6]
101%: GFP response, % of DMSO [20, 22]
active: percent response of DMSO control [3] 139%
97.2%: GFP response relative to DMSO ([18]; measured here: mother cell gate response)
94.1%: GFP response relative to DMSO ([18]; measured here: daughter cell gate response)
99.5%: GFP response vs DMSO [17, 21]
inactive: percent of DMSO control GFP [1] 92.2% | GFP response vs DMSO [2] 130% | GFP response vs DMSO [4] 97.4% | GFP response vs DMSO [17] 104% | GFP response relative to DMSO [18] 95% | GFP response vs DMSO [19] 97.8% | GFP response, % of DMSO [20] 100% | vesicle binding response [6] 216% | inhibition [7] -13.9% | superoxide response (% of plate) [8] 104% | aptamer binding inhibition [9] -15% | response [10] -16.3% | inhibition [11] 42.9% | response [12] -8.27% | binding (% of control) [13] 217% | efflux inhibition (fraction of control) [14] 0.27 | inhibition [15] 2% | differentiation response [16] 40.1%
99.7%: GFP response, % of DMSO [20, 21]

O=C1NCC2=C1C(c1ccccc1)Nc1ccccc1N2 (centres undefined)
65.6%: double positive events [6]
inactive: percent of DMSO control GFP [1] 94.6% | GFP response vs DMSO [2] 112% | percent response of DMSO control [3] 102% | GFP response vs DMSO [4] 75.9% | vesicle binding response [6] 205% | inhibition [7] 9.37% | superoxide response (% of plate) [8] 100% | aptamer binding inhibition [9] 1% | response [10] -9.09% | inhibition [11] 1.06% | response [12] -0.53% | binding (% of control) [13] 102% | efflux inhibition (fraction of control) [14] 0.16 | inhibition [15] 7% | differentiation response [16] -4.09%

CNCCCC12CCC(c3ccccc31)c1ccccc12
inactive: percent of DMSO control GFP [1] 101% | GFP response vs DMSO [2] 107% | percent response of DMSO control [3] 90.8% | GFP response vs DMSO [4] 95.3% | GFP response, % of DMSO [5] 96.7% | vesicle binding response [6] 234% | inhibition [7] 11% | aptamer binding inhibition [9] -11% | response [10] 28.2% | inhibition [11] 3.24% | response [12] 2% | binding (% of control) [13] 103% | efflux inhibition (fraction of control) [14] 0.33 | inhibition [15] -7% | differentiation response [16] 18.8%
66.4%: double positive events [6]

COc1ccc(Cc2nc(-c3ccc(Br)cc3)no2)cc1
active: inhibition [11] 58.9%
40%: double positive events [6]
inactive: percent of DMSO control GFP [1] 100% | GFP response vs DMSO [2] 103% | percent response of DMSO control [3] 101% | GFP response vs DMSO [4] 95.3% | GFP response, % of DMSO [5] 102% | inhibition [7] -12.9% | superoxide response (% of plate) [8] 117% | aptamer binding inhibition [9] -1% | response [10] -5.31% | response [12] -2.85% | binding (% of control) [13] 99.3% | efflux inhibition (fraction of control) [14] 0.14 | inhibition [15] -4% | differentiation response [16] 48.1%

Cc1cccc(N(C)C(=S)Oc2ccc3ccccc3c2)c1
inactive: percent of DMSO control GFP [1] 94.4% | GFP response vs DMSO [2] 114% | percent response of DMSO control [3] 95.2% | GFP response vs DMSO [4] 78.7% | GFP response, % of DMSO [5] 97.5% | inhibition [7] -8.09% | superoxide response (% of plate) [8] 87.4% | aptamer binding inhibition [9] 0% | response [10] 11.2% | inhibition [11] -3.34% | response [12] 4.82% | binding (% of control) [13] 106% | efflux inhibition (fraction of control) [14] -0.38 | inhibition [15] 8% | differentiation response [16] -1.64%
86.4%: double positive events [6]

From PubChem BioAssay
